Test results from PubChem BioAssay AID504766 (The Scripps Research Institute Molecular Screening Center, 2011).
Where “and” joins values, the source holds several entries; their conditions need not be identical. Identical values can stand only once. Hit rate of the full screen: of about 340,000 compounds, about 3,400 (1%) were called active.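 How the source made its calls: active means inhibition above the mean over all tested compounds plus 3 SD (cut at about 4.2% in these data); inactive means the rest.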 The entries come from a sample that favours actives as a whole. More than one record can exist for a structure, and the calls need not agree.

These molecules were tested against Nuclear receptor subfamily 0 group B member 1 (Homo sapiens) (UniProt P51843) (assay: DAX1 (NR0B1) inhibitors, primary screen, cell-based, HEK293, Gal4-DAX1, luciferase luminescence (AID 504766;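 further: 0% = DAX1-transfected cells with DMSO and 100% = empty-vector control cells with DMSO; inhibition shows as a rise in luminescence from relieved DAX1 repression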)). Details: HEK293 Gal4-DAX1 luciferase reporter, at 6.75 µM, stronger effect = higher value.
Chain of Nuclear receptor subfamily 0 group B member 1 (Homo sapiens) (P51843 207-470 limits assumed): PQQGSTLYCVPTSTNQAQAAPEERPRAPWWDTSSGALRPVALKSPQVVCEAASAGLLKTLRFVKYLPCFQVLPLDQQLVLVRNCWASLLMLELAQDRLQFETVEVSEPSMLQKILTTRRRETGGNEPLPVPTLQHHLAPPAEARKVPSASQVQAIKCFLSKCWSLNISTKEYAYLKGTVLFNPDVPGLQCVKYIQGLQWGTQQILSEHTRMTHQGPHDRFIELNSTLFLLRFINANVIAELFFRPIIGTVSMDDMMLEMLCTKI

Structure (SMILES)	inhibition
CC(=O)N1C(=O)C2(Nc3ccccc3N2)c2ccccc21	0.59% (inactive)
C=CCOc1ccccc1CNn1c(C)n[nH]c1=S	0.12% (inactive)
O=C(NC1CCCCC1)c1cc(C2CC2)on1	1.17% (inactive)
COc1ccc(C(=O)OCC(=O)NCC2CCCO2)cc1[N+](=O)[O-] (stereo not given)	4.91% (active)
C[C@H](CO)N1C[C@H](C)[C@@H](CN(C)C(=O)c2cnccn2)Oc2ncc(Br)cc2C1=O	-0.09% (inactive)
C[C@@H]1CN([C@H](C)CO)C(=O)c2cc(-c3ccc(F)cc3)cnc2O[C@H]1CN(C)C(=O)c1ccc(F)cc1	-1.22% (inactive)
OCCC1CN(Cc2ccccc2-c2ccco2)CCN1Cc1ccsc1 (stereo not given)	-0.73% (inactive)
CC1CCN(C(=O)CSc2nnc(-c3ccco3)n2N)CC1	1.88% (inactive)
Cc1ccc(CCNC(=O)CN2C(=O)CSc3ccc(S(=O)(=O)N4CCOCC4)cc32)cc1	0.18% (inactive)
O=C(Nc1ccc2c(c1)OCO2)c1ccc(N2C(=O)c3ccccc3C2=O)cc1	0.86% (inactive)
CN(C)C(CNC(=O)c1ccc(OCc2cn3ccccc3n2)cc1)c1ccco1 (stereo not given)	0.93% (inactive)
O=C(CN1CCCSc2ccccc21)N1CCN(S(=O)(=O)c2ccccc2)CC1	0.49% (inactive)
C[C@@H]1CN([C@@H](C)CO)C(=O)c2cc(NS(C)(=O)=O)ccc2O[C@@H](C)CCCCO[C@H]1CN(C)C(=O)Nc1ccc2c(c1)OCO2	0.65% (inactive)
Cc1ccc(-c2ccc(/C=N/NC(=O)CN3CCOCC3)o2)cc1[N+](=O)[O-]	-1.47% (inactive)
C[C@@H]1CN([C@@H](C)CO)C(=O)c2cc(Br)cnc2O[C@@H]1CN(C)C(=O)C1CCCCC1	1.82% (inactive)
O=C1[C@H]2[C@@H](c3ccc(C(F)(F)F)cc3)N[C@]3(CCCN(Cc4ccc(Cl)cc4)C3=O)[C@H]2C(=O)N1Cc1ccccc1	-0.84% (inactive)
CC1CC(NC(=S)N(C)C)CC(C)(C)C1 (stereo not given)	1.5% (inactive)
COc1ccc(C(C)(C)C)cc1NC(=O)CN(C)C1=NS(=O)(=O)c2ccccc21	0.35% (inactive)
COc1ccc(OCc2cc(C(=O)NCC3(C)COC3)no2)c(Cl)c1	0.65% (inactive)
Cc1csc(NC(=O)CN2CCCCCC2)n1	1.37% (inactive)
CC(C)C(=O)N1CCN(CCN=CC2=C(O)CC(c3ccco3)CC2=O)CC1 (stereo not given)	5.43% (active) and 1.58% (inactive)
Cc1nn(CC(=O)N2CCCCC2)c(=O)c2nn(-c3ccccc3)c(C)c12	0.17% (inactive)
COCCNC(=O)COc1ccc(N(C)S(=O)(=O)c2ccc3ccccc3c2)cc1	-1.92% (inactive)
CCOc1ccc2cc(C#N)c(SCC(=O)OC)nc2c1	4.25% (active)
COc1ccccc1OCC(=O)O/N=C(\N)c1ccccn1	2.91% (inactive)
Cc1occc1-c1nnc(SCC(=O)NC2CCCCC2)o1	0.12% (inactive)
COc1ccc(S(=O)(=O)N2CCN(CC(=O)N3CCNC3=O)CC2)cc1OC	0.75% (inactive)
CCOC(=O)c1c(C)[nH]c(C)c1C(=O)COC(=O)/C=C/c1cccc([N+](=O)[O-])c1	0.45% (inactive)

Structure (SMILES)	inhibition
Cc1cc(Cl)ccc1C(=O)C1CCCN(C(=O)c2ccc3c(c2)OCO3)C1 (stereo not given)	0.21% (inactive)
COC(=O)/C(C#N)=C/c1occc1C	-0.79% (inactive)
CC(C)CCOc1ccc(C(=O)Nc2cc(S(=O)(=O)N3CCOCC3)ccc2N2CCOCC2)cc1	1.57% (inactive)
Cc1ccc(CSc2nsc(C)c2C#N)cc1	4.45% (active)
N#CCCN(C(=O)Nc1ccc(Cl)c(Cl)c1)C1CCCCC1	1.35% (inactive)
CCOC(=O)/C(C#N)=C/c1ccc(N2CCN(Cc3ccccc3)CC2)cc1	-0.11% (inactive)
CC(C)(CNC(=O)c1cc(=O)[nH]c2ccccc12)N1CCOCC1	-0.11% (inactive)
CC(C)N=C1CCCC1C(=S)SSC(=S)C1CCCC1=NC(C)C (stereo not given)	-3.43% (inactive)
O=C(CN1CCN(Cc2ccccc2)CC1)NC(c1ccccc1)c1ccccc1	-1.74% (inactive)
O=C(CSc1ccc(Cl)cc1)NC1CC1	0.27% (inactive)
COc1ccc(CN2C(=O)C(CC(=O)NC3CCCCC3)CC(C(=O)N3CCOCC3)=C2C)cc1 (stereo not given)	0.35% (inactive)
COc1ccc(NC(=S)NCCNC(C)=O)cc1	4.78% (active)
CNC(=O)C[C@H]1C(=O)N(Cc2ccccc2)C[C@@H]1CSC	0.53% (inactive)
COc1ccc(OC)c(-n2c(-c3ccn[nH]3)n[nH]c2=S)c1	4.83% (active)
O=S(=O)(c1ccc(NC(=S)NN=C(C2CC2)C2CC2)cc1)N1CCOCC1	-0.03% (inactive)
CCCCOC(=O)Nc1nnc(CC(=O)NCc2ccccc2)s1	-0.2% (inactive)
O=C(Nc1ccc2oc(-c3ccccc3F)nc2c1)c1ccco1	2.35% (inactive)
O=C(c1cccc(F)c1)N1CCC(O)(c2cccnc2)CC1	1.7% (inactive)
CCC(=O)NC(=Nc1nc2ccccc2s1)NC(=O)CC	6.2% (active)
CCc1cccc(CC)c1N1C(=O)CC(Sc2ccccc2N)C1=O (stereo not given)	2.47% (inactive)
CCN(CC)N=Nc1cccc(NC(C)=O)c1	8.01% (active)
C[C@@H]1CN([C@H](C)CO)C(=O)CCCn2cc(nn2)CO[C@H]1CN(C)S(C)(=O)=O	0.1% (inactive)
CNC(=O)c1ccc(CN(C)C(=O)c2cc(C3CC3)nc3c2cnn3C(C)C)cc1	0.25% (inactive)
CN1CCN(/N=C/c2ccc(-c3ccc([N+](=O)[O-])cc3)o2)CC1	4.57% (active)
COc1ccc(CN2C(=O)C(CC(=O)NCCCCc3ccccc3)CC(C(=O)N3CCOCC3)=C2C)cc1 (stereo not given)	-0.84% (inactive)
CN(CC(=O)O)C(=O)c1ccccc1	5.67% (active)
COCOCCn1cc(CN2CCS(=O)(=O)N(Cc3ccc(-c4ccccc4)cc3)C(CC(C)C)C2=O)nn1 (stereo not given)	-1.62% (inactive)
